Data as given in PubChem BioAssay AID2102 (Southern Research Specialized Biocontainment Screening …, 2009).
Screen size: about 1,100 compounds; about 210 (19%) were called active. The rule behind the calls is not given here. Not all results are given here. A call without a number means that no potency is given here. Potency and affinity values are given separately.

assay: cell viability loss from selected hits – cytotoxicity control for SV40 T antigen inhibitor project, dose response (AID 2102); details: Host cell viability cytotoxicity counter-screen; series mostly up to 50 µM;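 note: cells exposed to compounds for 72 hours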

Compound	outcome
COc1ccc(/C=N/NC(=O)c2ccoc2C)cc1O	inactive
O=C(Nc1ccc(O)cc1)c1ccc2c(c1)C(=O)N(N1C(=O)c3ccccc3C1=O)C2=O	inactive
CC(C)c1ccc(C2CC(=O)N3CN(C)CSC3=C2C#N)cc1 (stereo not drawn)	inactive
O=C(CCCCl)NC1=NN(c2ccccc2)C(=O)C1	inactive
CCOc1cc(/C=C2/N=C(C)C(C(=O)OC)=C2O)ccc1O	inactive
NC1=NC(=O)/C(=C\c2ccco2)S1	inactive
O=c1[nH]c2ccc(NCc3ccc(F)cc3)cc2[nH]1	inactive
C=CCOc1ccccc1CNc1ccc2[nH]c(=O)[nH]c2c1	inactive
COc1cc(/C=N/NC(=O)c2ccccc2O)ccc1OC(=O)CC1SC(=O)NC1=O (stereo not drawn)	inactive
CCOc1cc(/C=N/Nc2nc(-c3cccs3)c(NC(C)=O)s2)ccc1O	inactive
COc1cc(/C=N\Nc2nc(-c3cccs3)c(NC(C)=O)s2)ccc1O	inactive
CCN(CC)c1ccc(NC(=O)COC(=O)COc2ccccc2[N+](=O)[O-])cc1	inactive
CCOC(=O)C[n+]1c(C)sc2ccc(OC)cc21	inactive
CC(Nc1ccc(N2CCOCC2)cc1)C(=O)N1c2ccccc2CC1C (stereo not drawn)	inactive
CCOC(=O)c1cc(-c2ccc(N)cc2)sc1N	inactive
COc1cc(/C=N/NC(=O)c2cccs2)ccc1O	inactive
CCN(CC)c1ccc(/C=N/O)cc1	inactive
Oc1ccc(/C=N/N2CCN(c3ccccn3)CC2)cc1	inactive
COc1cc(/C=N/NC(=O)C2COc3ccccc3O2)ccc1O (stereo not drawn)	inactive

Compound	outcome
COc1cc(/C(C)=N/NC(=O)CSc2nc3ccccc3[nH]2)ccc1O	inactive
O=C(CC1SC(=O)N(c2ccccc2)C1=O)Nc1cccc2ccccc12 (stereo not drawn)	inactive
Cc1csc(N/N=C/c2ccc(O)c([N+](=O)[O-])c2)n1	inactive
CCN(CC)c1ccc(NC(=O)c2cccc(F)c2)c(C)c1	inactive
CCN(CC)c1ccc(NC(=O)c2cccnc2)c(C)c1	inactive
Oc1ccc(C=Nc2ccc(N3CCOCC3)cc2)c(O)c1	inactive
COc1cc(SC#N)ccc1N=Cc1c(C)[nH]n(-c2ccc(C)cc2C)c1=O	inactive
O=C1c2ccccc2NC2(CCCCC2)N1c1ccc(O)cc1	inactive
CCN(CC)c1ccc(NC(=O)CSc2nnc3nc(C)cc(C)n23)cc1	inactive
COC(=O)C1=C(O)/C(=C/c2cccc(OC)c2O)N=C1C	inactive
CC(=O)Nc1ccc(N2CCCCC2)cc1	inactive
CN(C)c1ccc(NC(=O)CN2CCN(c3ccc(F)cc3)CC2)cc1	inactive
COc1cc(/C=N/NC(=O)CNc2n[nH]c(=O)[nH]c2=O)ccc1O	inactive
COc1ccc(OC)c(CCNC(=O)Cn2sc3nc(C)cc(C)c3c2=O)c1	inactive
CCN(CC)S(=O)(=O)c1ccc(C(=O)Oc2coc(CSc3nc(C)cc(C)n3)cc2=O)cc1	inactive
FC(F)(F)C1CCCN(c2nsc3ccccc23)C1 (stereo not drawn)	inactive
Nc1ncc(N=Nc2cc(C(=O)O)ccc2Cl)s1	inactive
CCn1c(SCC(=O)c2ccc(O)c(O)c2)nnc1-c1ccccc1OC	inactive
COc1cc(/C=N/NC(=O)c2nnn(-c3nonc3N)c2-c2cccs2)ccc1O	inactive
